{"source": "PubChem BioAssay AID1345085", "about": "(National Center for Advancing Translational Sciences (NCATS), 2018)", "note": "Records with an inconclusive call do not appear. Calls of active or inactive are those of the source. The call rests on the fitted dose curve; in most records, active means well fitted cell-killing curve with a large enough effect; inconclusive means small, poorly fitted or top-dose-only effect, or effect the other way; inactive means no such curve, though single readings can be large or run the other way. Potency means the concentration at half of the fitted maximal effect.", "data": [{"tested_on": "Es-2", "test": "Confirmatory qHTS for gynecologic anti-cancer compounds from libraries of approved drugs and bioactive compounds; further: nearly all actives have a fitted effect of over 55% in size", "conditions": "gynecologic cancer cell panel viability, ATPlite luminescence, 48 h; series mostly up to 57.6 µM", "in_short": "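ATP-based luminescent viability (ATPlite) after 48 h drug treatment at 37 °C, 5% CO2, across 57.5 uM–0.977 nM in 1:3 steps. Cells seeded at 1,000 per well 16 h beforehand; IC50 values computed, HEK 293T as selectivity control.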", "values": [{"molecule": "Cc1cc(Nc2nc(N[C@@H](C)c3ncc(F)cn3)ncc2Cl)n[nH]1", "Potency": "inactive"}, {"molecule": "CC1(C)[C@@H](O)CC[C@]2(C)[C@H]3C(=O)C=C4[C@@H]5C[C@@](C)(C(=O)O)CC[C@]5(C)CC[C@@]4(C)[C@]3(C)CC[C@@H]12", "Potency": "inactive"}, {"molecule": "C[C@@H](Oc1cc(-c2cnn(C3CCNCC3)c2)cnc1N)c1c(Cl)ccc(F)c1Cl", "Potency": "15.3 µM (active)"}, {"molecule": "Cc1cnc(Nc2ccc(OCCN3CCCC3)cc2)nc1Nc1cccc(S(=O)(=O)NC(C)(C)C)c1", "Potency": "8.63 µM (active)"}, {"molecule": "CN1C(=O)C(Cc2c[nH]c3ccccc23)NC1=S", "note": "(configuration not stated)", "Potency": "inactive"}, {"molecule": "C[C@]12CCC(=O)C=C1[C@@H]1C[C@@H]1[C@H]1[C@@H]3[C@@H]4C[C@@H]4[C@@]4(CCC(=O)O4)[C@@]3(C)CC[C@@H]12", "Potency": "inactive"}, {"molecule": "CN(C)C(CCOc1cccc2ccccc12)c1ccccc1", "note": "(configuration not stated)", "Potency": "inactive"}, {"molecule": "CN(C)C/C=C/C(=O)Nc1cc2c(Nc3ccc(F)c(Cl)c3)ncnc2cc1OC1CCOC1", "note": "(configuration not stated)", "Potency": "15.3 µM (active)"}, {"molecule": "CCN(CC)CCCC(C)Nc1ccnc2cc(Cl)ccc12", "note": "(configuration not stated)", "Potency": "inactive"}, {"molecule": "NC(=O)c1cnc(-c2ccc(C3(N)CCC3)cc2)c(-c2ccccc2)c1", "Potency": "24.3 µM (active)"}, {"molecule": "Cc1ccc(C(=O)Nc2cccc(C(F)(F)F)c2)cc1-c1ccc2nc(NCCN3CCOCC3)ncc2c1", "Potency": "5.44 µM (active)"}, {"molecule": "CC(Oc1cc(-n2cnc3ccc(CN4CCN(C)CC4)cc32)sc1C(N)=O)c1ccccc1C(F)(F)F", "note": "(configuration not stated)", "Potency": "3.43 µM (active)"}, {"molecule": "O=c1c2ccccc2nc2n1CCc1c-2[nH]c2ccccc12", "Potency": "inactive"}, {"molecule": "CC(C)Oc1ccc(C(=O)NC(CNC(=O)CN(C)C)Cc2ccc(-c3cn4cccc(C(C)O)c4n3)cc2)cc1Cl", "note": "(configuration not stated)", "Potency": "0.385 µM (active)"}, {"molecule": "S=c1nc[nH]c2nc[nH]c12", "Potency": "3.85 µM (active)"}, {"molecule": "Nc1ccn([C@@H]2O[C@H](CO)[C@@H](O)C2(F)F)c(=O)n1", "Potency": "0.0306 µM (active)"}, {"molecule": "Nc1ncnc2c1ncn2[C@@H]1O[C@H](CO)C[C@H]1O", "Potency": "inactive"}, {"molecule": "CCc1c2c(nc3ccc(O)cc13)-c1cc3c(c(=O)n1C2)COC(=O)[C@]3(O)CC", "Potency": "0.0385 µM (active)"}, {"molecule": "C[C@]12CCC(=O)C=C1CC[C@@H]1[C@@H]2[C@@H](O)C[C@@]2(C)[C@H]1CC[C@]2(O)C(=O)CO", "Potency": "inactive"}, {"molecule": "Cc1nc(N)nc(N)c1-c1ccc(Cl)c(Cl)c1", "Potency": "1.37 µM (active)"}, {"molecule": "N=C(N)c1ccc(OCCCCCOc2ccc(C(=N)N)cc2)cc1", "Potency": "inactive"}, {"molecule": "O=C(c1ccc(/C=C/c2n[nH]c3ccccc23)cc1)N1CCNCC1", "Potency": "27.3 µM (active)"}, {"molecule": "COC(C(=O)N1Cc2[nH]nc(NC(=O)c3ccc(N4CCN(C)CC4)cc3)c2C1)c1ccccc1", "note": "(configuration not stated)", "Potency": "inactive"}, {"molecule": "COC(C)(C)CCn1nc(Nc2c(C)cccc2C)c2cnc(Nc3ccc(OCCN4CCCC4)c(F)c3)nc21", "Potency": "inactive"}, {"molecule": "CC[C@]1(O)C[C@H]2CN(CCc3c([nH]c4ccccc34)[C@@](C(=O)OC)(c3cc4c(cc3OC)N(C=O)[C@H]3[C@@](O)(C(=O)OC)[C@H](OC(C)=O)[C@]5(CC)C=CCN6CC[C@]43[C@@H]65)C2)C1", "Potency": "0.432 µM (active)"}, {"molecule": "NC1(c2ccc(-c3nc4ccn5c(=O)[nH]nc5c4cc3-c3ccccc3)cc2)CCC1", "Potency": "inactive"}, {"molecule": "OC[C@H]1O[C@@H](n2cnc3c(=S)nc[nH]c32)[C@H](O)[C@@H]1O", "Potency": "4.85 µM (active)"}, {"molecule": "CS(=O)(=O)c1ccc(-c2cnc(N)c(C(=O)Nc3ccccc3)n2)cc1", "Potency": "inactive"}, {"molecule": "Cc1[nH]c2ccccc2c1CCNCc1ccc(/C=C/C(=O)NO)cc1", "Potency": "0.172 µM (active)"}, {"molecule": "CCC1C(=O)N(C)c2cnc(Nc3ccc(C(=O)NC4CCC(N5CCN(CC6CC6)CC5)CC4)cc3OC)nc2N1C(C)C", "note": "(configuration not stated)", "Potency": "1.22 µM (active)"}, {"molecule": "Nc1ccccc1NC(=O)c1ccc(CNc2nccc(-c3cccnc3)n2)cc1", "Potency": "2.43 µM (active)"}, {"molecule": "Nc1nccc(Oc2ccc(NC(=O)c3c[nH]cc(-c4ccc(F)cc4)c3=O)cc2F)c1Cl", "Potency": "34.3 µM (active)"}, {"molecule": "Cc1nc(N)ncc1-c1nc(N2CCOCC2)c2sc(C(C)(C)O)cc2n1", "Potency": "inactive"}, {"molecule": "Cc1cnc(Nc2ccc(CN3CCOCC3)cc2)nc1Nc1cccc(S(=O)(=O)NC(C)(C)C)c1", "Potency": "4.32 µM (active)"}, {"molecule": "CN(C)/N=N/c1nc[nH]c1C(N)=O", "Potency": "inactive"}, {"molecule": "CC1=C(/C=C/C(C)=C/C=C/C(C)=C/C(=O)Nc2ccc(O)cc2)C(C)(C)CCC1", "Potency": "27.3 µM (active)"}, {"molecule": "Cc1cc(C2CCCCC2)n(O)c(=O)c1", "Potency": "9.94 µM (active)"}]}]}
